# According to PubChem BioAssay AID2796 (The Scripps Research Institute Molecular Screening Center, 2010):
# The whole screen tested about 320,000 compounds, of which about 8,000 (2.5%) were called active. No stated cut-off is given here; in the data, active means activation above about 47%; inactive means the rest. Only a selection was taken, and actives are over-represented in it overall.
# Target: Aryl hydrocarbon receptor (Homo sapiens) (UniProt P35869)
# Test: AHR activators, primary screen, cell-based, luminescence, luciferase reporter, human (AID 2796);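 further: 0% = vehicle wells and 100% = reference agonist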
# Conditions: AHR-responsive luciferase reporter cells, at 5 µM, hits give high values
# Aryl hydrocarbon receptor (Homo sapiens), sequence (P35869 whole entry, looked up): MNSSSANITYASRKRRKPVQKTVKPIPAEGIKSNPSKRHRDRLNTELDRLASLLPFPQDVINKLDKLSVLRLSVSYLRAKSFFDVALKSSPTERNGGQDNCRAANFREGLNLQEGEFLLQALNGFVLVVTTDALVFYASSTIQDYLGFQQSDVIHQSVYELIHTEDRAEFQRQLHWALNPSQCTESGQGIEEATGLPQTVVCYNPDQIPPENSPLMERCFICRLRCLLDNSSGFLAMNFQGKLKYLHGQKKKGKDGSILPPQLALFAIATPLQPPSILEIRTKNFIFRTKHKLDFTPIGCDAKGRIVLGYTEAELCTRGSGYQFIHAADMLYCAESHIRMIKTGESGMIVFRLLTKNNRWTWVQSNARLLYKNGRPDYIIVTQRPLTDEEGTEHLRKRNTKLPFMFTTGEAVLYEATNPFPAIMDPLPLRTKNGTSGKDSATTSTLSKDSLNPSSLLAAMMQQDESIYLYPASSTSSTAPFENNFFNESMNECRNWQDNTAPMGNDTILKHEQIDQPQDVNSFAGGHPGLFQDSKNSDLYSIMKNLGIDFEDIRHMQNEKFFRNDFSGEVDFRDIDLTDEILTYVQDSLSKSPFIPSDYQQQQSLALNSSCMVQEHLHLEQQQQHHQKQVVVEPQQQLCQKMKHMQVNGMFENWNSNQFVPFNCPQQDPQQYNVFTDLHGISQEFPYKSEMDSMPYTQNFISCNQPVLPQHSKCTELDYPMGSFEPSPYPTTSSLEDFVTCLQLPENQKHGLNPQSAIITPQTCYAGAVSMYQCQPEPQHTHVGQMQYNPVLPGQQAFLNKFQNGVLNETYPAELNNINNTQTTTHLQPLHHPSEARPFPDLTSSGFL
row,Compound,activation
1,c1ccc(-c2cn3c(n2)CCc2ccc4cccnc4c2-3)cc1,64% (active)
2,Cc1cccc(NC(=O)N(Cc2cc3cc(C)cc(C)c3[nH]c2=O)CC2COCCO2)c1 (stereo not drawn),59.6% (active)
3,Cc1c(/C=N\NC(=O)c2cc3ccccc3o2)c2ccccc2n1C,26.2% (inactive)
4,Cc1cc(NC(=O)CCC(=O)N(CC(=O)NCC2CCCO2)c2ccccc2)no1 (stereo not drawn),-0.82% (inactive)
5,COc1ccc(CC(=O)Nc2nc(-c3ccc(F)c(F)c3)cs2)cc1OC,-6.95% (inactive)
6,Cc1ccc(S(=O)(=O)N(CC(=O)Nc2cccc([N+](=O)[O-])c2)Cc2ccc(Cl)cc2)cc1,6.55% (inactive)
7,Cc1csc(=Nc2ccccc2)n1CCO,4.51% (inactive)
8,O=C(/C=C/c1ccccc1)N/C(=C/c1ccccc1)C(=O)Nc1ccccc1O,74.4% (active)
9,CC(NC(=O)COC(=O)Cn1cc(C(F)(F)F)ccc1=O)c1ccccc1 (stereo not drawn),-0.22% (inactive)
10,CCCn1c(=N)n(CC(=O)c2ccc(Cl)c(Cl)c2)c2ccccc21,66.2% (active)
11,CCc1ccc(NC(=O)C(=O)N/N=C(\C)CC(=O)NCCOC)cc1,8.77% (inactive)
12,O=S(=O)(Nc1ccc(-n2cnnn2)cc1)c1ccc(Cl)cc1,1.5% (inactive)
13,CC1Cc2ccccc2N1CC(=O)Nc1ccc2c(c1)OC(F)(F)O2 (stereo not drawn),61.4% (active)
14,O=C(Cc1cccs1)Nc1ccc([N+](=O)[O-])cc1,0.97% (inactive)
15,Cc1nc(NC(=O)CN(C)S(=O)(=O)c2ccc(Cl)cc2)sc1C,5.19% (inactive)
16,CSc1ccc(/C=N/NC(=O)c2cccc(Cl)c2)cc1,13.9% (inactive)
17,CC(=O)Nc1nc(N(C)C)nc(N(C)C)n1,-2.86% (inactive)
18,O=C(Nc1ccc2c(c1)CCC2)c1ccc(Br)s1,12% (inactive)
19,CCOC(=O)C1(Cc2ccccc2C)CCCN(C(=O)c2ccc(COC)o2)C1 (stereo not drawn),20.8% (inactive)
20,COc1ccc(/C=C(\NC(=O)c2ccc(OC)c(OC)c2)C(=O)NCCc2c[nH]c3ccccc23)cc1,13.8% (inactive)
21,O=[N+]([O-])c1ccc2c(c1)Nc1nc3ccccc3nc1N2,36.9% (inactive)

row,Compound,activation
1,C#CCSc1nnc(-c2sc3ccccc3c2Cl)o1,89.2% (active)
2,COc1ccc(CCNc2cc(C)nc3c(-c4ccc(Cl)cc4)c(C)nn23)cc1OC,31.2% (inactive)
3,CC(C)CCN1CCN(Cc2ccc(C(F)(F)F)cc2)CC1CCO (stereo not drawn),1.42% (inactive)
4,CC1=NN(C(=O)CCc2ccccc2O)C(O)(C(F)(F)F)C1 (stereo not drawn),-1.07% (inactive)
5,CCOC(=O)c1ccc(NC(=O)c2cc(=O)[nH]c3ccccc23)cc1,-0.98% (inactive)
6,COc1cccc(OCc2cc(/C=N/NC(=O)c3nc(Cl)c(Cl)c(N)c3Cl)ccc2OC)c1,73.8% (active)
7,Cc1ccc(/C=C(\C#N)C(=O)Nc2cccc3ncccc23)o1,7% (inactive)
8,COc1cccc(OC)c1C(=O)Nc1ccc(N2CCCCC2)cc1,79.6% (active)
9,CCN1CN(Cc2ccccc2)CNC1=S,2.74% (inactive)
10,COc1ccc(CCOC2OC(CO)C(OC(=O)/C=C/c3ccc(O)c(OC)c3)C(O[C@H]3O[C@@H](C)[C@H](O)[C@@H](O)[C@H]3O)C2O)cc1O (stereo partly drawn),1.88% (inactive)
11,COc1ccc(-c2csc(Cc3nc(O)cs3)n2)cc1,47.5% (active)
12,Fc1ccc2[nH]c3c(N4CCSCC4)ncnc3c2c1,58.6% (active)
13,COc1ccc(Nc2nc(-c3cccnc3)nc3ccccc23)cn1,-0.65% (inactive)
14,Cc1cc(C)nc(SCc2nnc(SCC(=O)OC3CCCCC3)o2)n1,0.2% (inactive)
15,O=C(NCC#CCSc1nnc(-c2cccc3ccccc23)o1)c1cccs1,-2.43% (inactive)
16,O=C1Nc2ccccc2/C1=C/c1ccnc2ccccc12,8.16% (inactive)
17,CCN(c1ccccc1)S(=O)(=O)c1ccc2[nH]c(=O)[nH]c2c1,7.41% (inactive)
18,COc1ccc(N(C(=O)CNC(=O)c2ccco2)C(C(=O)NCC2CCCO2)c2ccccc2)cc1Cl (stereo not drawn),-0.46% (inactive)
19,CCCC(=O)Nc1ccc(C(=O)NCCCn2ccnc2)cc1,0.23% (inactive)
20,COc1ccc(S(=O)(=O)N2CCC(C(=O)NCc3ccco3)CC2)cc1C,0.76% (inactive)
21,CC(C)CNC(=O)COC(=O)c1ccccc1OCC(=O)Nc1ccc(Br)cc1,-3.8% (inactive)

row,Compound,activation
1,Oc1[nH]c2ccc(Br)cc2c1N=Nc1nn[nH]n1,16.2% (inactive)
2,CCN(CCn1cccn1)Cc1cn[nH]c1-c1ccc(OC)cc1F,1.96% (inactive)
3,CCn1c(SCC(=O)NC2CC2)nnc1-c1ccccc1OC,14.6% (inactive)
4,COc1cc(C(=O)NCc2nnc(SCC(=O)Nc3nc4ccc(C)cc4s3)o2)cc(OC)c1OC,-5.66% (inactive)
5,CC(NC(=O)Nc1ccc2c(c1)OCO2)c1ccncc1 (stereo not drawn),29.5% (inactive)
6,CCOC(=O)CSc1nc2ccc(C)cc2[nH]1,1.6% (inactive)
7,O=C(NCc1cccnc1)C(=O)Nc1nc(-c2ccccc2)cs1,8.85% (inactive)
8,COCCCNc1nc2c(-c3cccc(C(F)(F)F)c3)nnn2c2ccccc12,29% (inactive)
9,O=C(Nc1cccc(Br)c1)c1ccc2snnc2c1,106% (active)
10,CCOC(=O)[C@H]1[C@H]2COc3ccccc3[C@@H]2N2C(=O)CN(Cc3ccccc3)C(=O)[C@@]12C,0.71% (inactive)
11,CC(C)c1ccc(C2C(C#N)=C(N)Oc3c2oc(CO)cc3=O)cc1 (stereo not drawn),1.15% (inactive)
12,O=C(Nc1sc2c(c1C(=O)O)CCC2)c1ccccc1F,13.6% (inactive)
13,Nc1nonc1-c1noc(-c2ccc(Br)o2)n1,14.2% (inactive)
14,CCc1nc(Nc2ccc3nccnc3c2)c2oc3ccccc3c2n1,85.3% (active)
15,O=C(Nc1cccc(-n2cnnn2)c1)c1cccnc1,4.54% (inactive)
16,CN1CCN(c2ccc([N+](=O)[O-])c(Sc3nc4ccccc4[nH]3)c2)CC1,50% (active)
17,COc1ccc2ccccc2c1CNCc1ccccn1,18.4% (inactive)
18,O=C(Nc1cccc(NC(=O)c2ccccc2[N+](=O)[O-])c1)c1ccccc1Cl,8.43% (inactive)
19,CCCCOc1ccc(NC(=O)CSCC(=O)OCC)cc1,-0.97% (inactive)
20,COc1ccc(N2CC(C(=O)NCCN3C(=O)S/C(=C\c4cccnc4)C3=O)CC2=O)c(OC)c1 (stereo not drawn),-0.14% (inactive)
21,COc1cc(OC)cc(C(=O)NCC(=O)N2CCCCCCC2)c1,17.3% (inactive)
